Results filed as inconclusive are left out. Where a call stands in place of a potency, no number is given. The source made the active and inactive calls. Calls come from the whole dose curve; as a rule, active = well fitted cell-killing curve with a large enough effect in the repeat runs; inconclusive = weak or mixed curves, or effect the other way; inactive = flat fitted curve, though single readings scatter.

Consider 40 molecules from PubChem BioAssay (Tox21).

The test can be described thus: qHTS RealTime-Glo MT Cell Viability Assay in HepG2 cells - 40 hour (AID 1224870). Note: nearly all actives have a fitted effect of over 50% in size. The settings on record: RealTime-Glo luminescence; series mostly up to 76.8 µM. The source says:
National Center for Advancing Translational Sciences [NCATS]
NIH Chemical Genomics Center [NCGC]
U.S. Environmental Protection Agency [EPA]
National Institutes of Environmental Health Sciences [NIEHS]
National Toxicology Program [NTP]
U.S. Food and Drug Administration [FDA]
Measure of cell viability is critical in the cell-base assay. Analysis of cell viability is necessary for the characterization of cell responses to cytotoxic drugs and environmental stress. A RealTime-Glo MT Cell Viability Assay to monitor cell viability in real time of continues cell culture during 40 hours of compound treatment was used to screen Tox21 10K library compounds in HepG2 cells. The RealTime-Glo MT Cell Viability Assay is a nonlytic, homogeneous, bioluminescent method to measure cell viability in real time using a simple, plate-based method. The assay involves adding NanoLuc luciferase and a cell-permeant prosubstrate to cells in culture. Viable cells reduce the proprietary prosubstrate to generate a substrate for NanoLuc luciferase. This substrate diffuses from cells into the surrounding culture medium, where it is rapidly used by the NanoLuc Enzyme to produce a luminescent signal. The signal correlates with the number of viable cells, making the assay well suited for cytotoxicity studies.
Tox21 Assay Protocol Summary:
The mixture of HepG2 cell suspension and reagents were dispensed at 600cells/6 ul/well in 1536-well tissue culture treated black solid bottom plates using a Multidrop dispenser. After the assay plates were incubated at a 37 C/5% CO2 incubator for 5 hours, 23 nL of compounds dissolved in DMSO, positive and negative controls was transferred to the assay plate by a pintool work station. The plates were incubated at 37 C for 40 hours. The luminescence intensity were measured at 0h, 8h, 16h, 24h, 32h and 40h time points using ViewLux plate reader during compound treatment.
(Quantitative high-throughput screening tests each substance at several concentrations.)
With `COc1cc(C)c(Cc2cnc(N)nc2N)cc1OC`, the Potency entry was “inactive”.

On to `OCCOc1cccc(OCCO)c1`, for which the Potency entry was “inactive”.

As for `CC(C)=CCC/C(C)=C/C=N/O`, the Potency entry was “inactive”.

On to `OCCCO`, for which the Potency result was “inactive”.

Turning to `CC1(C)CC(=O)CC(C)(C)N1`, the Potency result was “inactive”.

Take `COc1ccc(/C=C/S(=O)(=O)NC(=O)c2ccc(C)cc2Cl)cc1`: the Potency result is “inactive”.

For the molecule `CCOc1cc(OCC)c(C(C)=O)cc1OCC`, the Potency entry was “inactive”.

As for `C[C@]12CCC(=O)C=C1[C@@H]1C[C@@H]1[C@H]1[C@@H]3[C@@H]4C[C@@H]4[C@@]4(CCC(=O)O4)[C@@]3(C)CC[C@@H]12`, the Potency entry is “inactive”.

For `O=S(=O)(O)c1cc(Cl)c(Cl)cc1Cl`, the Potency result is “inactive”.

As for `CCCCOC(=O)CC#N`, the Potency result was “inactive”.

As to `COC(=O)C(C)(C)C`, the Potency result is “inactive”.

Consider `CCCCCCCCNC`, for which the Potency result is “inactive”.

As to `CS(C)=O`, the Potency result was “inactive”.

For `CC(C)(O)C(=O)O`, the Potency entry was “inactive”.

For `CCC1=C(C)CN(C(=O)NCCc2ccc(S(=O)(=O)NC(=O)NC3CCC(C)CC3)cc2)C1=O` (stereo not given), the Potency entry is “inactive”.

Consider `CCC[Si](OC)(OC)OC`, for which the Potency entry was “inactive”.

In the case of `CCCCCCCCCCCCCCCCCCCl`, the activity change, negative = cytotoxic is 2.37% [at 6.97 µM] (inactive).

Turning to `C(/C=C/C=C/Nc1ccccc1)=Nc1ccccc1`, the Potency result is “inactive”.

Regarding `C=CC(C)(O)CC/C=C(/C)CCC=C(C)C` (stereo not given), the Potency result was “inactive”.

Regarding `OCC(O)c1ccccc1` (stereo not given), the Potency entry is “inactive”.

Turning to `CCCCCCCCCCCCSC#N`, the Potency entry was “inactive”.

For `CC(C)C/C=C(\C=O)c1ccccc1`, the Potency entry was “inactive”.

On to `Cc1ccc2c(Cl)cc(Cl)c(O)c2n1`, for which the Potency result is “inactive”.

With `CC(CN=Cc1ccccc1O)N=Cc1ccccc1O` (stereo not given), the Potency entry was “inactive”.

Take `c1ccc(CCNc2nc(-c3ccccc3)cs2)cc1`: the Potency entry was “inactive”.

As to `CCCCOC(=O)C(C)Oc1ccc(Oc2ccc(C(F)(F)F)cn2)cc1` (stereo not given), the Potency entry was “inactive”.

Take `N#CCCCC(C#N)CCC#N` (stereo not given): the Potency result is “inactive”.

For `CCCCCCCCCCCCCCCCN`, the Potency result was “inactive”.

Take `O=c1[nH]nc(-c2ccc([N+](=O)[O-])o2)o1`: the Potency entry was “inactive”.

`CCCCCCCCCCCCCCCCC(=O)O`: the Potency result is “inactive”.

With `CC(Cc1ccccc1)(NC(=O)CN)c1ccccc1` (stereo not given), the Potency entry was “inactive”.

Consider `CC1(COc2ccc(CC3SC(=O)NC3=O)cc2)CCCCC1` (stereo not given), for which the Potency entry is “inactive”.

As for `CC(=O)CC/C=C(\C)CC/C=C(\C)CC/C=C(\C)CCC=C(C)C`, the Potency entry is “inactive”.

As for `CC[C@H](NC(C)C)[C@H](O)c1ccc(O)c2[nH]c(=O)ccc12`, the Potency result is “inactive”.

Regarding `CCCCCCCCCC(C)C=O` (stereo not given), the Potency entry is “inactive”.

Take `CCCCCCC/C=C/C=O`: the Potency entry was “inactive”.

Turning to `Clc1ccccc1-c1nc(-c2ccncc2)no1`, the Potency result is “inactive”.

For `O=C(OCCOCCOCCOC(=O)c1ccccc1)c1ccccc1`, the Potency result was “inactive”.

Regarding `O=c1[nH][nH]c2ccccc12`, the Potency entry was “inactive”.

Take `COc1cccc([C@H](O)C2CCN(CCc3ccc(F)cc3)CC2)c1OC`: the Potency entry was “inactive”.
